Bioassay records deposited in PubChem by The Scripps Research Institute Molecular Screening Center.
Sampled rows, rich in hits. Any-hit rate of the full collection: about 2.3%.
CHO-K1 Ca PAM: nonselective calcium activators in parental CHO-K1 cells, primary screen, counter-screen for M1 PAM project, cell-based, Fluo-8 calcium fluorescence, full deck, 1536-well; ATP EC20; 0% at ATP EC20, 100% at ATP max; activation, % at 3 µM; 360,000 tested, 0.02% active;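 active = activation above the run cutoff, the mean activation of all test compounds plus 3 SD, cut at about 40% in these data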;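 note: peak over basal fluorescence ratio in a 140 s read after ATP addition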
CHO-K1 Ca ag: counter-screen for M1 agonists: effect in parental CHO-K1 cells. Fluo-8 calcium fluorescence; scaled to maximal ATP response, vehicle zero. activation, % at 3 µM. 360,000 tested, 0.48% active; in the data active = activation above about 15%;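 note: untransfected CHO-K1 host cells lacking M1 receptor as counterscreen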
CHRM1 antagonist: human M1 muscarinic receptor antagonists, primary screen, CHO-K1 cells, Fluo-8 calcium fluorescence, 1536-well. 360,000 tested, 1.3% active. CHO-K1 hM1, ACh EC80 antagonist. AID 588852, 2011. inhibition, % at 3 µM. Muscarinic acetylcholine receptor M1 (Homo sapiens), P11229;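 active = percent inhibition above its own plate's cutoff, namely the mean of that plate's compound wells plus 3 SD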;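 note: peak over basal fluorescence ratio during 140 s after agonist addition; 0% = ACh EC80 plus DMSO and 100% = DMSO alone without agonist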
Target sequence (P11229 whole entry, looked up): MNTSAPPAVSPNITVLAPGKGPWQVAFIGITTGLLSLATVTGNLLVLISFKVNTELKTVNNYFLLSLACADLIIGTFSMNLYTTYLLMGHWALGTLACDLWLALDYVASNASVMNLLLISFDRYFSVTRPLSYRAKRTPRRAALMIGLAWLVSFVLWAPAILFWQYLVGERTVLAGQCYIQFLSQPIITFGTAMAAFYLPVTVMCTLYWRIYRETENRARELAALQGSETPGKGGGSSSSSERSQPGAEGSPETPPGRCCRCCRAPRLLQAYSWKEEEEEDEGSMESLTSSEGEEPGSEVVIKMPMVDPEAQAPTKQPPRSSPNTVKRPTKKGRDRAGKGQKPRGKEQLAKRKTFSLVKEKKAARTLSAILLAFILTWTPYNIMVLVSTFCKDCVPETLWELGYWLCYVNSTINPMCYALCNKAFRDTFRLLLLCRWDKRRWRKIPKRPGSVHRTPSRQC
CHO-K1 Ca antag: counter-screen for M1 antagonists: effect in parental CHO-K1 cells. ATP-induced calcium, Fluo-8 fluorescence. inhibition, % at 3 µM. 360,000 tested, 0.6% active;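 active = inhibition above a per-plate cutoff, the plate's mean sample inhibition plus 3 SD, cut at about 24% in these data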;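 note: 0% = DMSO plus EC80 ATP and 100% = DMSO alone without ATP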
CHRM1 PAM: human M1 muscarinic receptor positive allosteric modulators, primary screen, CHO-K1 cells, Fluo-8 calcium fluorescence, 1536-well. Muscarinic acetylcholine receptor M1 (Homo sapiens), P11229. CHO-K1 hM1, ACh EC20; 0% = ACh EC20, 100% = maximal ACh. activation, % at 3 µM. 360,000 tested, 0.088% active; in the data active = activation above about 19%, passing the limit was not always enough
M1 ag: human M1 muscarinic receptor agonists, primary screen, Fluo-8 calcium fluorescence, CHO-K1 cells, HTS; Muscarinic acetylcholine receptor M1 (Homo sapiens), P11229; CHO-K1 hM1, agonist mode; 0% DMSO, 100% acetylcholine EC100; activation, % at 3 µM; 360,000 tested, 0.33% active; AID 588814, 2011;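 active = activation above the run's mean compound activation plus 3 SD, cut at about 16% in these data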;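 note: peak over basal fluorescence ratio within a 140 s kinetic read after compound addition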
An asterisk follows results filed as active; x = no result shown.

SMILES	CHO-K1 Ca PAM	CHO-K1 Ca ag	CHRM1 antagonist	CHO-K1 Ca antag	CHRM1 PAM	M1 ag
COc1ccc2c(c1)N(C[C@H](C)CN(C)C)c1ccccc1S2	0	1	99*	-3	-27	-7
O=C1c2[nH]nc(-c3ccccc3O)c2C(c2cccc(Cl)c2)N1Cc1ccco1 (centres undefined)	-9	0	4	24*	9	-3
OC(CSc1ccccc1)CN1CCN(c2ccc(Cl)cc2)CC1 (centres undefined)	6	2	-12	-9	0	15
CC(=O)N1CCN(CC(=O)Nc2cccc(S(=O)(=O)N3CCCCC3)c2)CC1	-10	1	-21	-5	11	-4
S=C(Nc1ccc(Cl)cc1)NC1CCCCC1	-6	10	1	10	-5	0
O=CNc1cc(-c2ccccc2)cn2c(-c3ccc(F)c(Cl)c3)cnc12	18	1	-9	-16	4	-3
CC1c2ccccc2SC(CCCN(C)C)c2ccccc21 (centres undefined)	9	1	5	-5	-11	-8
Cc1ccc(C)c(SCC(=O)N(C)C2CCS(=O)(=O)C2)c1 (centres undefined)	15	0	-9	-9	8	-4
Cc1c(C(=O)OCC(=O)N2C(C)CCCC2C)oc2ccccc12 (centres undefined)	0	1	-12	6	4	-6
CCOc1cc(/C=C(/C#N)c2ccc(F)cc2)ccc1OCc1ccc(C(=O)O)o1	23	0	-51	-18	23*	5
Cc1cccnc1C(NC(=O)C1CCN(Cc2ccccc2)CC1)c1ccc(F)cc1 (centres undefined)	21	0	-7	-12	0	-3
CC(=O)c1ccc(OCCCC(=O)OCC(=O)N2CCN(S(=O)(=O)c3ccc(C)cc3C)CC2)cc1	-3	18*	29*	14	-9	3
O=C(NCCN1CCN(c2ccccc2)CC1)Nc1ccc(Cl)cc1	3	16*	-3	-17	2	-1
COc1cccc(C(=O)N2CCC(C(=O)NCc3ccco3)CC2)c1	7	0	-10	7	12	-1
CCN1C[C@@H]2[C@@H]3C(=O)N(C)C(=O)[C@@H]3[C@](Cc3ccccc3)(C1=O)N2C(=O)c1ccc(Br)cc1	-5	0	-2	-3	5	-2
COc1ccc(NC2=NCCC(=O)N2Cc2cccs2)cc1	-4	-1	-4	30*	10	-2
Cc1c(Br)c([N+](=O)[O-])nn1C(C)C(=O)N1CCc2ccccc2C1 (centres undefined)	7	3	73*	-6	-23	-6
COc1cc(NC(=O)Cc2ccccc2)ccc1NC(=O)c1ccccc1	-1	0	1	20	-1	-3
c1ccc(CCNc2ccnc3cc4ccccc4cc23)cc1	-2	9	42*	13	-21	-3
O=C(NCc1ccccn1)C1CCCN(S(=O)(=O)c2ccc(Br)cc2)C1 (centres undefined)	-9	0	8	24*	-9	-6
Cc1ccc(-c2cc(-c3ccccc3)[nH]c(=S)c2C#N)cc1	8	0	-6	0	5	-2
O=C(COC(=O)c1cnccn1)Nc1ccc(Cl)cn1	-29	0	-16	27*	12	4
COc1cc(CNC(=O)C2CCCC2)cc(OC)c1OC	12	1	-26	-10	27*	1
C=CCN1C(=O)/C(=C/c2ccc(-c3ccc(F)cc3)o2)SC1=S	15	0	-7	-2	-1	-2
CC1(C(=O)NCc2ccccc2)CCC(=O)N1CCc1c[nH]c2ccccc12 (centres undefined)	-9	1	22	31*	-10	-3
SMILES	CHO-K1 Ca PAM	CHO-K1 Ca ag	CHRM1 antagonist	CHO-K1 Ca antag	CHRM1 PAM	M1 ag
CCN1CCCC(Sc2nc3c([nH]2)c(=S)n(C)c(=O)n3C)C1 (centres undefined)	5	16*	-12	4	4	-8
C[C@@H](NC(=O)c1nc[nH]c1C(=O)NCC(=O)OCc1ccccc1)c1ccccc1	-9	8	33*	-1	-13	-2
Cc1cccc(OCC(=O)Nc2ccc3c(c2)nc(CCN2CCN(c4ccccn4)CC2)n3C)c1	-16	12	88*	13	-22	3
COCCn1cnnc1SCC(=O)Nc1cccc(S(=O)(=O)N(C)c2ccccc2)c1	2	14	-2	11	9	-7
CCN(CC)C(=O)C1=C(C)N(Cc2ccccc2)C(=O)C(CC(=O)NCc2ccco2)C1 (centres undefined)	10	-1	-5	-4	6	-5
CCOC(=O)N1CCN(C(=O)CCN2C(=O)/C(=C\c3cccc(OC)c3)SC2=S)CC1	26	2	-2	-15	8	0
O=C(Nc1ccnn1C1CCN(C2CCCC2)CC1)c1ccccc1	-11	0	-1	-4	2	-3
COc1ccc(CN2C(=O)C(CC(=O)NCC3CCCCC3)CC(C(=O)N3CCOCC3)=C2C)cc1 (centres undefined)	-8	0	0	-2	-2	-5
CN1CCCC(CC2c3ccccc3Sc3ccccc32)C1 (centres undefined)	9	2	99*	1	-25	-3
Cc1nc2nc(SCC(=O)NCCCN3CCCCC3)nn2c(C)c1Cc1ccccc1	-6	0	14	-2	-18	-11
O=C(Cc1ccccc1F)c1ccc(O)cc1O	6	19*	7	8	-5	-6
Nc1c(N(CCC2=CCCCC2)C(=O)Cc2ccc(F)cc2)c(=O)[nH]c(=O)n1Cc1ccccc1	7	6	10	-4	-4	19*
CCOC(=O)c1c(C)n(C)c2cc(-c3ccc(C)cc3)c(O)cc12	-16	0	3	28*	-4	-4
Cc1sc2ncnc(NCC3COc4ccccc4O3)c2c1C (centres undefined)	-5	10	30	27*	-17	-5
CS(=O)(=O)c1ccc(Cl)c(NC(=O)C2CCCN(C(=O)c3ccc(Cl)cc3)C2)c1 (centres undefined)	-17	0	5	6	2	-3
c1ccc(Cc2noc(CN3CCCN(C4Cc5ccccc5C4)CC3)n2)cc1	9	4	100*	-4	-24	-6
